Here are results for seven molecules from PubChem BioAssay (NCI).

What all share (experiment): NCI-60 one-dose screen, 48 h (100 = growth as untreated, 0 = no growth, -100 = all killed)
Common to all, as to details: 10 µM unless noted

For assay [1], the system named is NCI-H23 lung.
Assay [2] concerns NCI-H226 lung.
Assay [3] relates to NCI-H322M lung.
Assay [4] relates to HOP-62 NSCLC.
Assay [5] deals with NCI-H460 lung.
Assay [6] has as its system HOP-92 NSCLC.
The test system of assay [7] is NCI-H522 lung.
Assay [8] deals with A549/ATCC NSCLC.
Assay [9] has as its system 786-0 renal.
Assay [10] relates to COLO 205 colon.
Assay [11] relates to DU-145 prostate.
Assay [12] relates to K-562 leukemia.
The test system of assay [13] is MALME-3M melanoma.
Assay [14] relates to MDA-MB-231 breast.
Assay [15] relates to RXF 393 renal.
Assay [16] has as its system SF-268 CNS.
The test system of assay [17] is SF-295 CNS.
The test system of assay [18] is SF-539 CNS.
Assay [19] relates to UACC-257 melanoma.
Assay [20] has as its system M14 melanoma.

Structures are written as SMILES. About 83,000 compounds went through this panel and 20% of them were active in at least one assay; those are over-represented in the sample as a whole.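 A percent growth of 40 corresponds to 60% growth inhibition; 0 means no net growth; -100 means all cells died. Active threshold: below 10.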 Values without a mark were called inactive. Calls of active or inactive are those of the source.

Take `O=[N+]([O-])c1ccc(Oc2ccccc2Cl)c([N+](=O)[O-])c1`: the growth was 73.9% in [1]; 83.8% in assay [2]; 97.8% in [3]; 99.4% in assay [4]; 105% in assay [5]; 83.7% in assay [6]. Further, the growth in [7] was 73.8%; in assay [8], 92.7%; in [9], 83.7%; in [10], 112%; in [11] it was 89%; in [12], 17.4%. In addition, the growth in assay [13] is 85.5%; in [14], 75.5%; in assay [15] it was 86.7%; in assay [16], 84.9%; in [17], 102%; in [18], 94.6%. In addition, the growth was 89.8% in assay [19] and 86.2% in [20].
For `CN(C)c1ccc(C(C#N)(c2ccccc2)c2ccc(N(C)C)cc2)cc1`, the growth in assay [1] is 54.2%; in [2], 72.3%; in [3] it was 86.8%; in [4] it was 90.6%; in assay [5], 50.8%; in assay [6], 54.6%. The growth in [7] was 82.2%; in assay [8] it was 49.9%; in assay [9] it was 67.7%; in assay [10] it was 45.2%; in assay [11], 60%; in assay [12], 26.1%. Further, the growth is 69.9% in assay [13]; 79.4% in assay [14]; 75.3% in assay [15]; 58.9% in assay [16]; 77.9% in assay [17]; 16.1% in assay [18]. Besides, the growth in assay [19] was 84.7%; in assay [20], 55.2%.
Take `c1ccc(-c2cccc(-c3ccccn3)n2)nc1`: the growth was 21.3% in assay [1]; 4.69% (active) in [2]; 26.9% in assay [3]; 7.3% (active) in assay [4]; 3.53% (active) in assay [5]; 42.4% in [6]. The growth is 18.3% in assay [7]; 9.52% (active) in assay [8]; 16.2% in [9]; 4.26% (active) in assay [10]; 17.8% in assay [11]; 4.95% (active) in assay [12]. Further, the growth in [13] is 3.68% (active); in assay [14], 44.1%; in [15] it was 26.2%; in assay [16] it was 19.9%; in assay [17], 19.5%; in assay [18], 5.87% (active). Further, the growth is -4.86% (active) in assay [19] and -17.8% (active) in [20].
Consider `O=C1c2ccccc2C(=O)c2c(O)c(Cl)cc(O)c21`, for which the growth is 96.6% in assay [1]; 104% in assay [2]; 111% in assay [3]; 96.2% in [4]; 100% in assay [5]; 87.7% in assay [6]. Moreover, the growth in assay [7] is 85.4%; in assay [8], 108%; in assay [9], 99.2%; in assay [10], 101%; in assay [11] it was 69.7%; in assay [12], 57%. Moreover, the growth was 71.5% in assay [13]; 95.6% in assay [14]; 103% in [15]; 94.4% in assay [16]; 113% in [17]; 99.1% in [18]. Further, in assay [19], the growth is 58.4%.
`O=C(NNc1ccccc1)OCc1ccccc1`: the growth in assay [1] was 103%; in [2] it was 97.7%; in assay [3], 67.6%; in assay [4] it was 100%; in assay [5], 79.5%; in [6], 82%. The growth was 82.1% in assay [7]; 70.7% in assay [8]; 78.2% in assay [9]; 97.6% in assay [10]; 69.1% in assay [11]; 3.91% (active) in assay [12]. Also, the growth in [13] is 121%; in assay [14] it was 74.4%; in assay [15], 119%; in assay [16], 63%; in assay [17], 58%; in [18], 97.1%. Also, the figures for the growth in assay [19] and in [20] were 92.4% and 17.6%, respectively.
As for `CCOc1ccc(C(C[N+](=O)[O-])Sc2ccccc2N)cc1` (centres undefined), the growth is 10.2% in assay [1]; 78.6% in [2]; 88.2% in assay [3]; 92.1% in assay [4]; 58.9% in assay [5]; 82.7% in assay [6]. Also, the growth in assay [7] is 85.3%; in assay [8], 62.9%; in [9], -63.2% (active); in [10], 10.1%; in assay [11], -19.9% (active); in assay [12] it was 9.12% (active). For the same molecule, the growth in [13] was 68%; in assay [14], 18.4%; in assay [15], -65.3% (active); in assay [16], 120%; in assay [17], 40.4%; in assay [18], -44.5% (active). Also, the figures for the growth in assay [19] and in assay [20] were 59.2% and -41.2% (active), respectively.
As for `CC(C)(C)c1ccc(O)c(Br)c1`, the growth in assay [1] was 93.6%; in assay [2], 92.5%; in [3], 101%; in [4], 107%; in assay [5] it was 95.6%; in assay [6], 98.2%. Besides, the growth in assay [7] is 119%; in assay [8], 107%; in [9], 100%; in [10], 105%; in assay [11] it was 105%; in assay [12], 120%. The growth was 99.8% in assay [13]; 104% in [14]; 91.2% in assay [15]; 95.5% in assay [16]; 95.8% in assay [17]; 102% in assay [18]. The growth in [19] is 111%; in [20] it was 95.8%.
